SMILES strings stand for the structures. Among all 48,000 compounds or so, about 13,000 (27%) showed an effect of 50% or more. The list shows a part of the results.

The test system of this test is Wolbachia pipientis. Kind of test: Anti-Wolbachia Cell-Based Screen. It is filed as functional. More on the design: scale not given: in the data most compounds retested in dose-response had high values. Particulars: 5 µM.
Regarding `CN1CCCc2ccc(S(=O)(=O)NC(=O)C3CC=CC3)cc21`, the “Percent Effect” value is -3.642%. The result for `COc1ccc2c3c1CN(S(C)(=O)=O)CC3=CC(C)(C)CO2` reads 106.6%; that for `O=C(NC1CCN(C2CC2)CC1)c1cc(Cl)ccc1-n1cnnn1`, -15.3%. Next, `O=C([C@H]1C[C@H]2OCC[C@H]2N(CC2CC2)C1)N1CCCC1`: -0.02998%; `CC(C)c1nc(C2CCCN2CC(=O)N2CCNC2=O)no1` (stereo not given): 0.9306%; `O=C(CCc1cc2n(n1)CCCN(C(=O)c1ccncc1)C2)NC1CC1`: 139.8%. The result for `CS(=O)(=O)NCCN1CCOC2(CCc3ccccc32)C1` (stereo not given) reads 9.722%; that for `CC(C)(C)N1CC(C(=O)NCc2noc(Cc3ccccc3)n2)CC1=O` (stereo not given), -0.1463%. `CCS(=O)(=O)c1ccccc1N1CCC(NC(C)=O)CC1`: the “Percent Effect” value was -10.39%.

As to `CCCC1c2cccn2CCN1C(=O)Cn1cnc2sc(C)cc2c1=O` (stereo not given), the “Percent Effect” value worked out at 146.6%. Next, `CCn1c2c(ccc1=O)CC(N)CC2` (stereo not given): -10.57%. Next, `Cc1cnc(NCC(C)(C)N2CCCCC2)nc1`: 1.17%.

In the case of `CC/N=c1\nc(NCC)nc2n1C(O)(Nc1cc(C)ccc1C)CS2` (stereo not given), the “Percent Effect” value amounted to 165.1%. The result for `COCc1nn(CC2CC2)c2c1CN(Cc1cccs1)CC2.O=C(O)C(F)(F)F` reads -6.214%. Take `CCc1nc(CN(C)C2CCN(Cc3ccc(C#N)cc3F)C2)no1` (stereo not given): the “Percent Effect” value is on record as 1.706%. The result for `CCC(CO)N(Cc1ccc(C(=O)O)cc1)Cc1ccsc1` (stereo not given) reads 4.353%. In the case of `CCN(CC)C(=O)[C@@H]1C[C@@H](n2cc(-c3ccccn3)nn2)CN1`, the “Percent Effect” value is reported as -7.154%. Turning to `Cc1ccsc1S(=O)(=O)N1CCc2c(c(C(=O)O)nn2CC2CC2)C1`, the “Percent Effect” value is -2.186%. `c1ccc(CCCN2CCOC(Cn3cccn3)C2)cc1` (stereo not given): the “Percent Effect” value worked out at 128.6%. As for `COc1ccc(CN2C[C@@H](CN(C)CCO)[C@@H](CO)C2)cc1Cl`, the “Percent Effect” value is -12.8%. The result for `O=C(CCc1cccnc1)Nc1ccc(OCC2CCOCC2)cc1` reads -6.342%. Next, `CSCCC(NC(N)=O)C(=O)NCc1ccc(-n2cccn2)cc1` (stereo not given): -16.66%; `CCCc1c(C(=O)N2CCN(c3cnccn3)CC2)cnn1C`: 10.15%. As for `O=C1OCCN1c1cccc(CNCc2cc(F)ccc2F)c1`, the “Percent Effect” value turned out to be 6.854%. Next, `Cc1cnc(CNC(=O)[C@@H]2CC[C@@H]3[C@@H](CCN3Cc3ccco3)O2)cn1`: -4.994%. For `CC(C)(C)c1n[nH]c(C2CN(C(=O)c3cc(C4CC4)[nH]n3)CCO2)n1` (stereo not given), the “Percent Effect” value came to 116%. The result for `CSc1ncccc1C(=O)NCc1ccc(N(C)C)cc1` reads 175.4%. In the case of `c1cnn(CC2CCCN2Cc2nc(C3CC3)no2)c1` (stereo not given), the “Percent Effect” value is given as 112.2%. For `CC(C#N)NS(=O)(=O)c1ccc2c(c1)N(C)CCC2` (stereo not given), the “Percent Effect” value is -3.388%. Next, `CCC(=O)N1CC[C@@H](c2ccc3ccccc3c2)[C@H](O)C1`: -8.5%; `COCCC(=O)N1CCCC2(CCC(=O)N(CCc3c[nH]cn3)C2)C1` (stereo not given): 0.09306%; `Cc1cc(C(=O)N2C[C@@H](C(=O)O)[C@H](c3ccccc3C)C2)c(C)o1`: -7.74%. Regarding `CNS(=O)(=O)c1cc(C(=O)NC2COc3ccccc32)cc(C)c1C` (stereo not given), the “Percent Effect” value is on record as 105.8%. Regarding `COCCN1CCC(NCc2ccc(F)cc2F)C1` (stereo not given), the “Percent Effect” value came to 87.91%.

Take `Cc1cc(C2CCC2)nc(N(C)CCc2ccccn2)n1`: the “Percent Effect” value amounted to 10.11%. Next, `COc1ncccc1CN1C[C@H](C(=O)N2CCCO2)[C@@H]2CCO[C@@H]2C1`: 0.1445%; `CCCc1n[nH]c(C2CN(C(=O)c3cccc4cn[nH]c34)CCO2)n1` (stereo not given): 108.2%; `O=C(Cn1cnc(-c2cccs2)cc1=O)Nc1cccnc1`: 14.09%. Take `Cc1noc(C)c1CCC(=O)N(C)C(C)c1cccs1` (stereo not given): the “Percent Effect” value was -6.492%. In the case of `Cc1ccc(C(=O)N2CCc3ncnc(-c4cnn(C)c4)c3CC2)cn1.O=C(O)C(F)(F)F`, the “Percent Effect” value is reported as 114%. Turning to `O=C(NC1CC1)c1cnc2n1CCCC2`, the “Percent Effect” value is 4.998%. As for `Cc1nnc(C2Cc3ccccc3CN2Cc2ncc(C(C)(C)C)o2)o1` (stereo not given), the “Percent Effect” value stood at 21.52%. Next, `Nc1ncc2c(n1)CN(C1CCCC1)C2=O`: -0.5678%. Regarding `CC(C(=O)Nc1ccc(N2CCOCC2)nc1)n1cncn1` (stereo not given), the “Percent Effect” value came to 104.2%. Next, `COc1cc(NC(=O)c2cscn2)ncn1`: -4.682%; `NC(=O)CN1CCC(Nc2ccnc3ccc(Cl)cc23)CC1`: 13.98%. For `Cc1cnn(CC(C)NCc2csc(-c3ccsc3)n2)c1` (stereo not given), the “Percent Effect” value was 2.803%. The result for `CCCc1nc(C)c(C(=O)NS(=O)(=O)c2cccnc2)s1` reads -11.93%; that for `CCN1CC[C@@]2(C(=O)N3CCOCC3)CCN(S(=O)(=O)CC)CC[C@@H]12.O=C(O)C(F)(F)F`, -35.9%; that for `COCCN(C)C[C@@H]1CN(C(=O)c2c(F)ccc(OC)c2F)C[C@@H]1CO`, -13.51%.
